Results on 57 molecules are retold here after the supplement of paper PMC7724964.

Common to all, as to assay: phage ELISA signal ratio (GST-PRM binding over GST background); higher = stronger binding of peptide-phage to the PRM
(In an ELISA, binding on a coated surface is turned into a signal by an enzyme label.)

The target in assay [1] is RANBP1 39-170 Ran_BP1 (domain begin residue: 39, domain end residue: 170), P43487. The essentials:
(§1)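 Approximately 48 individual clones from selection rounds 4 and 5 were tested by phage ELISA, and those scoring positive were sequenced. They came from five rounds of selecting an M13 phage library of randomized, cysteine-free, glycine-flanked hexadecapeptides on the gene-8 major coat protein against human peptide recognition domains fused to the C-terminus of glutathione S-transferase (GST) in 96-well plates. Each figure in the table is the ELISA signal on the GST-domain fusion relative to the signal on GST alone.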

Assay [2] has as its target RANBP2 2924-3050 Ran_BP1 (domain begin residue: 2924, domain end residue: 3050). The essentials:
as §1

The target of assay [3] is SETD1A 2-220 RRM_1 (domain begin residue: 2, domain end residue: 220), O15047. In short, it runs like this: as §1
In assay [4] the target is RANBP2 1184-1310 Ran_BP1 (domain begin residue: 1184, domain end residue: 1310). The essentials: as §1
For assay [5], the target named is T1, RARA 175-421 Hormone_recep (domain begin residue: 175, domain end residue: 421), P10276.
T1 chain: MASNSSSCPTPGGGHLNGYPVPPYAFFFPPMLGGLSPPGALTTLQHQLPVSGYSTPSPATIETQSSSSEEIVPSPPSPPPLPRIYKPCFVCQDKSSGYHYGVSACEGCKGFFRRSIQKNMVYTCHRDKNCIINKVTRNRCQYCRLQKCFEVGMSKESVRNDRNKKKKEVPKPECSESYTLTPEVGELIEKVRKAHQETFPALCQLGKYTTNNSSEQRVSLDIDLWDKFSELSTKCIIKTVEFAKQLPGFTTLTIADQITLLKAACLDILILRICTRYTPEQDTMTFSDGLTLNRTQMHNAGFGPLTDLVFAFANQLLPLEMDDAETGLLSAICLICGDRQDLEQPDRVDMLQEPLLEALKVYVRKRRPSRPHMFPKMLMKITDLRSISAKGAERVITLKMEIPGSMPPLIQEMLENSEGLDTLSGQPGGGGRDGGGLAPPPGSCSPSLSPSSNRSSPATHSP
The essentials:
as §1

The target in assay [6] is T2, RXRB 298-533 Hormone_recep (domain begin residue: 298, domain end residue: 533), P28702.
T2 chain: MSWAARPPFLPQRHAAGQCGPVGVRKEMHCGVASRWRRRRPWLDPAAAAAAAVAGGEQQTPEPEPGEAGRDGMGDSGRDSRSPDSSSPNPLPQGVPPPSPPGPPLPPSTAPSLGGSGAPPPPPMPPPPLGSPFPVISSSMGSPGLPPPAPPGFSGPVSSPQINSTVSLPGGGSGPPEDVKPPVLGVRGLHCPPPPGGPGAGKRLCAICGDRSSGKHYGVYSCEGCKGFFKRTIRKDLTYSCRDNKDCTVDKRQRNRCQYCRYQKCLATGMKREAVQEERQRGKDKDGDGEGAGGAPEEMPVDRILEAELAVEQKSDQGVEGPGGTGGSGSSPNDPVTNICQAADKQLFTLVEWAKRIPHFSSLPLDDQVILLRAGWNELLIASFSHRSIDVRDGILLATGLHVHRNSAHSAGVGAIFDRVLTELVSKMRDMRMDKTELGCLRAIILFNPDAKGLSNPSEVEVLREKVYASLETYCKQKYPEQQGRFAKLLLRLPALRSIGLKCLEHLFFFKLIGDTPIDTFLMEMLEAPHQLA
The essentials: as §1

The target in assay [7] is T3, RBM17 298-401 RRM_1 (domain begin residue: 298, domain end residue: 401), Q96I25.
T3 chain: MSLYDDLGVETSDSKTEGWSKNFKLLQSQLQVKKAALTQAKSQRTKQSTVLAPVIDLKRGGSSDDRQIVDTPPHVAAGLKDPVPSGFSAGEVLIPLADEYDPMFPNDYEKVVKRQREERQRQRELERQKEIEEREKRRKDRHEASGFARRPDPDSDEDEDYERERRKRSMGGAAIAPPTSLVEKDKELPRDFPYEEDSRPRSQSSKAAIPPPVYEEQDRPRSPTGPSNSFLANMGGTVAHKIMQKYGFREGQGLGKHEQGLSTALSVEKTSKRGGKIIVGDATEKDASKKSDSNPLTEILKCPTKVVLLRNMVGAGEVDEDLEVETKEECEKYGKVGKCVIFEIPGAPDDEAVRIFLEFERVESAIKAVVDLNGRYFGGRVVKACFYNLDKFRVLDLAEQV
The essentials: as §1

Assay [8] concerns the target RPA1 2-121 Rep-A_N (domain begin residue: 2, domain end residue: 121), P27694. In short, it runs like this:
as §1

The target of assay [9] is T4, RORB 212-470 Hormone_recep (domain begin residue: 212, domain end residue: 470), Q92753.
T4 chain: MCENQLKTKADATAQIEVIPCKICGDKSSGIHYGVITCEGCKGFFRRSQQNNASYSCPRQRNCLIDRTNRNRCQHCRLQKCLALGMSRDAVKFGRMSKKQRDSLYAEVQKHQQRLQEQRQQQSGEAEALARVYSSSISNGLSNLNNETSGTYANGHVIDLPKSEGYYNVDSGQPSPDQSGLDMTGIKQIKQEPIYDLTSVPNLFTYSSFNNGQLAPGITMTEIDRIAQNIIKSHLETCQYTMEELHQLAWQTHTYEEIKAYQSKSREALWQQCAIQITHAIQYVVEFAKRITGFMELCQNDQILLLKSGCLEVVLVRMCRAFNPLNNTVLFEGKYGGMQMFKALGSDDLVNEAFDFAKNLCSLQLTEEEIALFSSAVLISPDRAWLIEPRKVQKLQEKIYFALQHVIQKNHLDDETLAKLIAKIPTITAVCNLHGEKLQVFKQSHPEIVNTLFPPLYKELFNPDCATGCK
In short, it runs like this: as §1

Assay [10] deals with T5, RARG 183-417 Hormone_recep (domain begin residue: 183, domain end residue: 417), P13631.
T5 chain: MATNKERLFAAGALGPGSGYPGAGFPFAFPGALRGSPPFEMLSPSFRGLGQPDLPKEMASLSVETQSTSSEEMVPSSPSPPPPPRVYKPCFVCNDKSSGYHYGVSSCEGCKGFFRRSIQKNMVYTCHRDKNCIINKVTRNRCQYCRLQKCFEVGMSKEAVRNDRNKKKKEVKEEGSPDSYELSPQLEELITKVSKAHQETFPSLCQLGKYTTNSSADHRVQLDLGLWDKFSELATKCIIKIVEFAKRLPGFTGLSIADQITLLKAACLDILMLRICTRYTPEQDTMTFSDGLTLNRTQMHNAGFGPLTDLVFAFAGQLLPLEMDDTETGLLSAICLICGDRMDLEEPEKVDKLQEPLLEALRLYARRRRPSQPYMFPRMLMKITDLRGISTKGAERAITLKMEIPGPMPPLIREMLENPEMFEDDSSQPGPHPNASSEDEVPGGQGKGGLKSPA
The essentials:
as §1

The target of assay [11] is T6, S100A11 5-105 S_100+EF-hand_1 (domain begin residue: 5, domain end residue: 105), P31949.
T6 chain: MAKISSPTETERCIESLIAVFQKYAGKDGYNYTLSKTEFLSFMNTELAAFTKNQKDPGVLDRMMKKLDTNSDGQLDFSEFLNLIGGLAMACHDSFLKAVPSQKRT
In short, it runs like this:
as §1

Assay [12] addresses RBBP5 2-538 WD40 (domain begin residue: 2, domain end residue: 538), Q15291. The essentials:
as §1

Assay [13] concerns the target RPA2 202-270 RPA_C (domain begin residue: 202, domain end residue: 270), P15927. In short, it runs like this: as §1

RANBP1 39-170 Ran_BP1 (domain begin residue: 39, domain end residue: 170), P43487, sequence (P43487 whole entry, the tested form may be a part): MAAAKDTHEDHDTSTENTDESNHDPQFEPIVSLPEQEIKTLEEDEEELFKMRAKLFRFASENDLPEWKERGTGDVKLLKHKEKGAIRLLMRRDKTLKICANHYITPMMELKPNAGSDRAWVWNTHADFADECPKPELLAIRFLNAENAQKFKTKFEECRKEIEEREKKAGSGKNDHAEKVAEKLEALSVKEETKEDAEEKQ
RPA1 2-121 Rep-A_N (domain begin residue: 2, domain end residue: 121), P27694, sequence (P27694 whole entry): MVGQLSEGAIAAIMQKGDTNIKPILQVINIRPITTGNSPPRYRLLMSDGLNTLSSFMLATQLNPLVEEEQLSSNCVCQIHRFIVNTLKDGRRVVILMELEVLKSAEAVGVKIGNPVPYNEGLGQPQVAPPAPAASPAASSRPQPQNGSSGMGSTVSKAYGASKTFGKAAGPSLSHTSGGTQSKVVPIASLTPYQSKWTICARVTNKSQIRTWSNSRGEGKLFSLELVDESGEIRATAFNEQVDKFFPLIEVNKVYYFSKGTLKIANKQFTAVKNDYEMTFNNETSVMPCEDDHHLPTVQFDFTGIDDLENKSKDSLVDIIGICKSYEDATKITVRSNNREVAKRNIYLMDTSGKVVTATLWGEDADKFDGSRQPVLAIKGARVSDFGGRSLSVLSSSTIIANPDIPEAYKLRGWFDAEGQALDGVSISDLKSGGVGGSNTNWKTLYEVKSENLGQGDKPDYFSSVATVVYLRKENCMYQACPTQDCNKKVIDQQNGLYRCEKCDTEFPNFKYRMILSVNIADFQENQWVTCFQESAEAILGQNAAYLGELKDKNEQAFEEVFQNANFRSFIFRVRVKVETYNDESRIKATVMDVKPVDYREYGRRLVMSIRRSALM
SETD1A 2-220 RRM_1 (domain begin residue: 2, domain end residue: 220), O15047, sequence (O15047 whole entry): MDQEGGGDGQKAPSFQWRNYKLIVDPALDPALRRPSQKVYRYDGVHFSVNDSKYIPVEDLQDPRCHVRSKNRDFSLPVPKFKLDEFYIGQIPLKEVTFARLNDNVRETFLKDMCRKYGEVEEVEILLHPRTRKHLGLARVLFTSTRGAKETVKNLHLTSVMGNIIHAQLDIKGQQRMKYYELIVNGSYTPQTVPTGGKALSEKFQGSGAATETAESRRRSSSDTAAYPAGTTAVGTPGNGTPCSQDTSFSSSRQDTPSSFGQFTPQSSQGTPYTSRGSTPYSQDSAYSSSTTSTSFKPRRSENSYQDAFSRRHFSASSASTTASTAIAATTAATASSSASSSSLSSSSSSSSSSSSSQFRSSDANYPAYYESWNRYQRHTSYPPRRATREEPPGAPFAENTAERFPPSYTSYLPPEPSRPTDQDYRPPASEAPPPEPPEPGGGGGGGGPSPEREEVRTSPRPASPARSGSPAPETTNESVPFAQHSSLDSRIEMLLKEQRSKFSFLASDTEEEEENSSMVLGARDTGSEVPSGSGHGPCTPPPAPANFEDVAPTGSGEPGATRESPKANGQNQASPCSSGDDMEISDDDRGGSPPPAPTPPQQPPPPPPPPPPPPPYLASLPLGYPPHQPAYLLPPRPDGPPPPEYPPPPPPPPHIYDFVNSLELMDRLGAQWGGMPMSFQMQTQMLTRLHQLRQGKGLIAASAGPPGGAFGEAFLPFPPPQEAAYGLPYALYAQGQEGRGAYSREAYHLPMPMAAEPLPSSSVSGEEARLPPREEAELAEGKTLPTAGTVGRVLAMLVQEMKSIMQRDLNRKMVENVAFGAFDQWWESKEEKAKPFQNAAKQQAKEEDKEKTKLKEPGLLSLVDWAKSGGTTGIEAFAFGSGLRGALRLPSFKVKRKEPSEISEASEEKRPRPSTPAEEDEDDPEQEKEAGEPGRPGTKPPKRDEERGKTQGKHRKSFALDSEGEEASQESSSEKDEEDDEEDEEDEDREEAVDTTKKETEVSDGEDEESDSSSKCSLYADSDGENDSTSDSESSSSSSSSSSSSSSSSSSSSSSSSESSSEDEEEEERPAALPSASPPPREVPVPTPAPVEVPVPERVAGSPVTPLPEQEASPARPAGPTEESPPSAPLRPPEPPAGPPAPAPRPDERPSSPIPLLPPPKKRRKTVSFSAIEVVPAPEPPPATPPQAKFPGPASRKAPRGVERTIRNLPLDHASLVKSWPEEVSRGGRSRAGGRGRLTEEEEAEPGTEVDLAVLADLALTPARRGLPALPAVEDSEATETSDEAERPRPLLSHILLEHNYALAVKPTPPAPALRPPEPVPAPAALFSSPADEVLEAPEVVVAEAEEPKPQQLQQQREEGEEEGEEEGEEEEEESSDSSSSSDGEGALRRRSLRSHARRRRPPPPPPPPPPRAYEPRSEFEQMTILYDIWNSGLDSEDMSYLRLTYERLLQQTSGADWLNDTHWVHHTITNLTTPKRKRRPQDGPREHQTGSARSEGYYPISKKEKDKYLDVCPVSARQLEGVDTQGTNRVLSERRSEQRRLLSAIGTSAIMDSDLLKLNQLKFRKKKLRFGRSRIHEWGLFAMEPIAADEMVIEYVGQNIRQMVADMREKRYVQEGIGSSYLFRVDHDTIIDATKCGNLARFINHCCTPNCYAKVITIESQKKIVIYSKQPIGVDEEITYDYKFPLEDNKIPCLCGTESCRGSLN
RBBP5 2-538 WD40 (domain begin residue: 2, domain end residue: 538), Q15291, sequence (Q15291 whole entry): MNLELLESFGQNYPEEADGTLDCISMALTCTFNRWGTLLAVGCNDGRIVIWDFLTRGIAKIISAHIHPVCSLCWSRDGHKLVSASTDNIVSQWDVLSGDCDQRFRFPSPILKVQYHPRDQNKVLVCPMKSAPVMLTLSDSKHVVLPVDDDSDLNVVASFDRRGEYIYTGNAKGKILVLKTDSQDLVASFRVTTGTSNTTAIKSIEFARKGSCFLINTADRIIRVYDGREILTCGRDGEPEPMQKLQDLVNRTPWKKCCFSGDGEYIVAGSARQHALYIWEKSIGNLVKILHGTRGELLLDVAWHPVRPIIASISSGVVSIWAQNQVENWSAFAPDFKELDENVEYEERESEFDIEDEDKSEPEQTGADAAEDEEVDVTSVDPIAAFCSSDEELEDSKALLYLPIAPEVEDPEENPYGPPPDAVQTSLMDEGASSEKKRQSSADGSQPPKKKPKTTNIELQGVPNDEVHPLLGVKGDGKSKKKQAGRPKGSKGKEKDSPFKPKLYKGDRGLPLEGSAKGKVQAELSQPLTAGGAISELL
RPA2 202-270 RPA_C (domain begin residue: 202, domain end residue: 270), P15927, sequence (P15927 whole entry): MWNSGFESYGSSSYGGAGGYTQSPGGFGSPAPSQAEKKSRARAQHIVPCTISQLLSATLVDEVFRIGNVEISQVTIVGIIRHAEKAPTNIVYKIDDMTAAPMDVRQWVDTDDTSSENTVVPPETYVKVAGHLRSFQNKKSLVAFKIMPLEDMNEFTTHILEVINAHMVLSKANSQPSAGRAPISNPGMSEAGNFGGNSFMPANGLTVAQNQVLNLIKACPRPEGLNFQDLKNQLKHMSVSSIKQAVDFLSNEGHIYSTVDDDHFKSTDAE

Regarding WGQMPLPVDMPETWNF, the “phage ELISA signal ratio” value in assay [1] stood at 21.
EWDWPSDHSWWEYIQH: the “phage ELISA signal ratio” value in assay [2] came to 8.48.
For the molecule PTEAEWGIWHDLPDYE, the “phage ELISA signal ratio” value in assay [1] was determined as 10.1.
For the molecule YNFPMDWDQIPITWPQ, the “phage ELISA signal ratio” value in [3] amounted to 6.17.
With QDWWETALPQEPWHVV, in [2], the “phage ELISA signal ratio” value stood at 22.7.
DMEQWWMELPQVPMYA: in assay [1], the “phage ELISA signal ratio” value turned out to be 23.1.
On to HMAWDVIWDNIYLADS, for which, in assay [3], the “phage ELISA signal ratio” value is 4.42.
Regarding EFDAMQAHWNVLHPEG, in [2], the “phage ELISA signal ratio” value worked out at 8.19.
Take NDEWDHPFTFNPGVPP: the “phage ELISA signal ratio” value in assay [4] worked out at 5.9.
For the molecule SQIQRYIDEAMTHQST, in assay [5], the “phage ELISA signal ratio” value turned out to be 13.4.
Regarding MGYWDYLPPVPGETWG, in assay [1], the “phage ELISA signal ratio” value amounted to 15.4.
On to GAWDWQLDQLLMQYLE, for which the “phage ELISA signal ratio” value in assay [5] was 4.72.
Regarding WMMTLPPDMPGEWQVV, in assay [1], the “phage ELISA signal ratio” value is 11.
In the case of ESNEMWEWVMNQAHVW, the “phage ELISA signal ratio” value in [6] came to 11.2.
As for YRWDRQPSQEAVSSKY, in assay [7], the “phage ELISA signal ratio” value is 4.04.
TDMEYWEPFTDEELSM: the “phage ELISA signal ratio” value in [8] was 10.
LSTDFLQMEHFWNQQF: the “phage ELISA signal ratio” value in [2] worked out at 3.07.
On to WADEWEAPFVWKMQEV, for which, in [4], the “phage ELISA signal ratio” value came out at 3.11.
Turning to IDSYEHHSTGMVPLPD, the “phage ELISA signal ratio” value in assay [1] was 26.3.
With IEQAELIWMEYKKQTK, the “phage ELISA signal ratio” value in assay [6] was 6.73.
As for WEWSPLPPDVETFSQI, in assay [1], the “phage ELISA signal ratio” value is 15.9.
As to YYVLDSEMETIWQSIL, the “phage ELISA signal ratio” value in assay [8] was determined as 15.3.
Turning to WEHHGWWTFWEEAPEQ, in assay [9], the “phage ELISA signal ratio” value was 4.7.
Consider WQSWDDWDRPMHPMEN, for which the “phage ELISA signal ratio” value in assay [4] stood at 6.6.
On to PYGPFKSFEYMDIQRT, for which the “phage ELISA signal ratio” value in [10] is 26.7.
Take FDPLWMALPEDKVHEM: the “phage ELISA signal ratio” value in assay [2] was determined as 3.06.
Turning to QEFWERYTIPMWVDSF, the “phage ELISA signal ratio” value in [1] came to 13.7.
For QKVHPWDDWDSPFMWF, the “phage ELISA signal ratio” value in [4] is 12.9.
In the case of PQWWHNMPALPDDIIH, the “phage ELISA signal ratio” value in assay [1] amounted to 14.7.
On to DEELWAAPFTWGPVLE, for which the “phage ELISA signal ratio” value in [4] was determined as 4.84.
Consider YIHDWEMFEHWENLWG, for which the “phage ELISA signal ratio” value in assay [8] came to 9.27.
With FDVPLPLEHDWWTSWV, in assay [2], the “phage ELISA signal ratio” value is 3.39.
As for EVEDMQWLEENWLVFW, in assay [8], the “phage ELISA signal ratio” value amounted to 12.
Regarding YWTWDDFQEMFLRLER, the “phage ELISA signal ratio” value in assay [11] came out at 4.97.
IFYWDFESQTWTMSAP: the “phage ELISA signal ratio” value in assay [12] amounted to 3.49.
Consider TEIALPWPDRAERAYL, for which, in [1], the “phage ELISA signal ratio” value amounted to 16.3.
As for EEMPWYFIEDWEMEMY, the “phage ELISA signal ratio” value in [8] is 10.6.
With SKMDEWPPEPWELMKL, the “phage ELISA signal ratio” value in assay [4] came out at 4.23.
Take DHGWWMLNSNFLPVVP: the “phage ELISA signal ratio” value in assay [1] is 9.28.
With RQSQLQMWIWDATQDE, the “phage ELISA signal ratio” value in assay [5] was found to be 3.71.
In the case of WPEYMSWDDAYWMTML, in assay [5], the “phage ELISA signal ratio” value is 4.17.
YPEHQWLEQHMFQTVQ: the “phage ELISA signal ratio” value in assay [6] amounted to 14.3.
Still for that read-out and setting: to LDHMNWPEHDWLWATM belongs 16.1.
Turning to WQWNGVWPDIIWVQVE, the “phage ELISA signal ratio” value in [13] was 7.24.
In the case of QAVVPWQMPLPDWIVS, the “phage ELISA signal ratio” value in assay [1] amounted to 18.4.
As to WELSDYTLIQAYDQIM, in assay [8], the “phage ELISA signal ratio” value is 13.8.
For the molecule PPLPPDKNDWHVEYMP, the “phage ELISA signal ratio” value in assay [1] amounted to 15.6.
As for YVTDLEMIETWNKFIN, the “phage ELISA signal ratio” value in assay [8] came out at 16.4.
As for VSWWDDGLVYDWMSEF, in [8], the “phage ELISA signal ratio” value came out at 16.5.
In the case of MEQWWHGEDIMWHWWE, the “phage ELISA signal ratio” value in assay [11] is 3.64.
With YIQDWEMMDVWNTLVG, the “phage ELISA signal ratio” value in [8] is 18.
For VWEDWTYMEDWEMMVF, the “phage ELISA signal ratio” value in assay [8] is 14.3.
For the molecule MWGGEDDLVQAWLEQF, the “phage ELISA signal ratio” value in assay [8] amounted to 9.46.
For AQMAPRWDQMQPVMVE, the “phage ELISA signal ratio” value in assay [7] came to 5.16.
Take QYMLMSLPEDDWATPH: in [2], the “phage ELISA signal ratio” value worked out at 4.31.
For the molecule QIEYWNSMEQTWVQSQ, the “phage ELISA signal ratio” value in assay [12] came out at 9.82.
Consider TPTDTAESIWEMYKKM, for which the “phage ELISA signal ratio” value in assay [6] turned out to be 28.
